Assay outcomes as filed in PubChem.
Marburg entry inh: qHTS for inhibitors of binding or entry into cells for Marburg Virus. hit rate 1.8% among 300,000. Potency, µM (doses to about 37.8 µM), actives largely listed as inhibitors. Marburg virus pseudotyped entry inhibition, cell reporter. AID 540276, 2011; calls by dose curve; tested in HEK293 cells
HCV inh: qHTS Assay for Inhibitors of Hepatitis C Virus (HCV); Huh7.5.1 HCVcc-Cre infection, luciferase reporter, 44 h; Potency, µM (highest dose often 41.8 µM), most hits filed as inhibitors; hit rate 3.4% among 340,000; AID 651820, 2012; active = well fitted inhibition curve with a large enough effect; inconclusive = small, poorly fitted or top-dose-only effect, or another doubt; inactive = no such curve, though single readings can be large or run the other way
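Cells (1,000/well) were plated 4 h before compound, then infected with HCVcc-Cre virus (~0.5 moi). After 44 h further culture, infection was read as luciferase luminescence following a 15 min substrate incubation at room temperature.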
VACV mCherry inh: qHTS for Stage-Specific Inhibitors of Vaccinia Orthopoxvirus: mCherry Reporter Primary qHTS; AID 720579, 2013; Vaccinia virus mCherry reporter infection, fluorescence; Potency, µM (doses to about 36.5 µM), usual class: inhibitors; hit rate 0.63% among 310,000; calls by dose curve; tested in A549 cells; note: nearly all actives have a fitted effect of over 35% in size
LASV entry inh: qHTS for Inhibitors of binding or entry into cells for Lassa Virus; Potency, µM (top dose mostly 37.9 µM), hits mostly inhibitors; hit rate 1.2% among 300,000; Lassa virus pseudotype entry inhibition, cell reporter; calls by dose curve; tested in HEK293 cells; note: nearly all actives have a fitted effect of over 50% in size
VACV Venus inh: qHTS for Stage-Specific Inhibitors of Vaccinia Orthopoxvirus: Venus Reporter Primary qHTS | hit rate 0.46% among 330,000 | Potency, µM (series often up to 36.5 µM), actives largely listed as inhibitors | Vaccinia virus Venus reporter expression, fluorescence; calls by dose curve; tested in A549 cells; note: nearly all actives have a fitted effect of over 30% in size
Numbers stand for hits; . = inactive; ? = inconclusive; / = no result shown; ! = a repeat was not active; [ ] = remark or other dose. An excerpt weighted towards active compounds, which were near 4.6% of everything screened.

SMILES | Marburg entry inh | HCV inh | VACV mCherry inh | LASV entry inh | VACV Venus inh
CCOC(=O)c1c(C)[nH]c(C(C)=O)c1C | . | . | / | . | /
CC(C)(C)OC(=O)N1CCC(C(=O)Nc2cccc(C(=O)NCCCc3ccccc3)c2)CC1 | / | 4µM | . | . | .
c1ccc(C(c2nnnn2C2CCCC2)N2CCN(c3ccccc3)CC2)cc1 (centres undefined) | ? | . | . | 18µM | .
CCN(CC)CCN(C(=O)CCS(=O)(=O)c1ccccc1)c1nc2cc(C)cc(C)c2s1 | ? | . | . | ? | .
C(=N\Nc1nc(-c2ccccc2)cs1)/c1ccncc1 | . | . | . | ? | .
CC(C)=CCCC(C)=CCON=C1C[C@@H](O)[C@@H](O)[C@@H]2[C@H]3C(=O)N(C[C@@H]4CCCO4)C(=O)[C@@H]3CC[C@H]12 | . | / | / | / | /
Cc1ccc(C(=O)C(C(=O)/C=C/c2ccccc2)=C2SCCCS2)cc1 | ? | ? | ? | 22µM | ?
COc1ccc(-c2csc(Nc3ccc(C)cn3)n2)cc1OC | / | 13µM | / | / | /
Cc1nn(C)c(C(=O)Nc2ccc(S(=O)(=O)NC34CC5CC(CC(C5)C3)C4)cc2)c1Br | ? | 10µM | 13µM | ? | ?
Cc1ccc(C(=O)N2N=C(c3ccc(Br)cc3)CC2c2ccccc2O)cc1 (centres undefined) | . | ? | . | 13µM | ?
COc1ccc(-c2nc(Cn3c(SCc4cccc(C(F)(F)F)c4)nc4cccnc43)c(C)o2)cc1OC | / | / | ? | . | .
COc1ccccc1-c1nc(SCC(=O)Nc2ccc(C)c(C)c2)n[nH]1 | ? | / | . | . | .
C#CC(C)(CC)NC(=O)Cn1nnc(-c2ccc(OCc3ccccc3F)cc2)n1 (centres undefined) | ? | / | ? | . | 11.2µM
COc1ccccc1NS(=O)(=O)c1ccc(C(=O)NCC(c2ccco2)N2CCCCC2)cc1 (centres undefined) | / | . | / | / | /
CCOc1ccsc1C(=O)O | ? | 3.2µM | . | . | .
CCCc1nc2ccccc2c(=O)n1/N=C/c1ccccc1O | ? | ? | 10µM | ? | ?
COC(=O)c1cc2c(-c3ccccc3)cc3ccccn3c-2c1C(=O)OC | ? | 1.8µM | / | ? | .
CCCC1=Nc2cc(C(=O)N3CCN(c4ccccn4)CC3)ccc2Sc2ccc(C)cc21 | ? | 11.2µM | . | . | .
COc1ccccc1CNC(=O)CCCN1C(=O)CSc2c1c(C)nn2-c1ccccc1 | / | / | . | . | .
CO[C@H]1[C@H](NC(=O)c2ccco2)c2ccccc2C12CCN(Cc1cccn1-c1ccccn1)CC2 | / | / | . | / | .
CC1(C)CC(=O)C(C(C2=C(O)CC(C)(C)CC2=O)c2ccc(Br)s2)C(=O)C1 (centres undefined) | ? | . | . | 13µM | .
O=C(Nc1cccc([N+](=O)[O-])c1)c1ccncc1 | . | . | . | . | .
COc1cccc(CNC(=O)CCc2c(C)c3cc4c(C)coc4c(C)c3oc2=O)c1 | . | / | ? | . | ?
Cc1cc(N/N=C/c2ccc(F)cc2)nc(-n2nc(C)cc2C)n1 | ? | 2µM | ? | ? | ?
COc1cccc(CN(C)C(=O)c2cnn(-c3nccc(-c4ccc5c(c4)OCO5)n3)c2C)c1 | / | / | . | / | .
SMILES | Marburg entry inh | HCV inh | VACV mCherry inh | LASV entry inh | VACV Venus inh
O=C(Cn1c(=O)n(CC(=O)NCc2ccccc2)c2ccccc21)NCc1ccccc1 | . | 7.08µM | / | ? | .
O=C(O)c1cccc(NC(=O)c2ccccc2NC(=O)c2ccccc2F)c1 | ? | 0.891µM | . | . | .
O=C(Nc1ccc(Cl)cc1)C1=Cc2cc(Cl)ccc2OC1 | . | . | .[1.46 µM] | . | ?
O=C(N/N=C/c1cc([N+](=O)[O-])ccc1O)c1c[nH]c2ccccc12 | / | . | ? | / | .
CCc1ccc(OCCCC(=O)NCc2ccco2)cc1 | / | . | / | / | /
CCC[n+]1c(/C=C/c2c(OC)cc(OC)cc2OC)ccc2ccccc21 | / | / | 10µM | / | .
Cc1[nH]c2ccccc2c1/C=N/NC(=S)NC(C)C | ? | 10µM | . | ? | .
N#CCc1ccc(NC(=O)c2ccc(S(=O)(=O)N3CCCC3)cc2)cc1 | . | 14.1µM | . | . | .
Cc1ccc2cc(C#N)c(NCCNC(=S)NCCCN(C)C)nc2c1C | / | ? | ? | / | 13µM
O=C(Nc1nc2cc3c(cc2s1)OCCO3)c1ccco1 | 0.794µM | ? | ? | 0.794µM | ?
c1ccc2c(N3CCCC3)nc(-c3ccncc3)nc2c1 | ? | ? | / | . | ?
C=C1C=C(C)n2ncc(C(=O)Nc3ccc(C)cn3)c2N1 | / | / | . | / | .
O=C(NC1CCCCC1)c1ccc(S(=O)(=O)N2CCCCC2)cc1 | . | . | / | 2.06µM | /
O=C(C1CCN(S(=O)(=O)c2cccc3cccnc23)CC1)N1CCN(c2ccccn2)CC1 | . | . | . | . | .
CCCSc1ncc(Cl)c(C(=O)Nc2ccc(S(=O)(=O)N3CCCCC3C)cc2)n1 (centres undefined) | ? | / | . | ? | .
CCCN1C(=O)c2ccccc2NC1c1ccc(OC)cc1O (centres undefined) | ? | . | / | 1.6µM | .
O=C(CN1C(=O)c2ccccc2Sc2ccc(C(=O)N3CCOCC3)cc21)Nc1ccc(Cl)cc1F | / | / | . | . | .
COc1cccc(/C=C/c2nccc3ccccc23)c1OC | / | / | . | / | .
CC(=O)OC[C@H]1O[C@H](CCO/N=C(\C)CCC(=O)OC[C@H]2O[C@H](C#Cc3ccccc3)C=C[C@@H]2Oc2ccc(C)cc2)C=C[C@@H]1OC(C)=O | . | / | / | / | /
O=C(Nc1ccccc1O)c1c(O)c2c([nH]c1=O)CCCC2 | ? | . | 17.8µM | ? | ?
Cc1nc(N2CCCCC2)c2c(-c3cccs3)csc2n1 | . | . | . | . | .
Cc1ccccc1C(=O)Nc1nnc(-c2ccco2)s1 | 1.26µM | 11.2µM | . | 4.11µM | .
Cc1ccoc1C(=O)Nc1ccc2ccccc2c1 | ? | ? | . | 10µM | .
Cc1cc(C(=O)Nc2ccc3ccccc3c2)oc1C | ? | 11.2µM | ? | ? | .
COc1cc(OC)cc(-c2oc3cccnc3c2C#CCCO)c1 | / | 7.1µM | ? | / | ?
SMILES | Marburg entry inh | HCV inh | VACV mCherry inh | LASV entry inh | VACV Venus inh
Cc1ccc(S(=O)(=O)NC2c3cccc4cccc(c34)C2Sc2nc(C)cc(C)n2)cc1 (centres undefined) | 17.8µM | ? | . | ? | .
C=Cc1ccc(Cn2c(C(=O)O)c(CNCCc3ccccc3)c3ccc(C)cc32)cc1 | / | / | . | . | ?
CCN(C(=O)c1ccc2c(=O)n3c(nc2c1)CCCCC3)c1cc(C)ccc1C | . | / | . | . | .
COc1ccc(NC(=O)Cc2ccc(Cl)c(Cl)c2)cn1 | / | . | . | / | .
COc1ccc(NC(=O)CC2C(=O)N(c3ccc(C)cc3)C(=O)N2Cc2ccc3c(c2)OCO3)cc1 (centres undefined) | . | / | . | ? | .
COc1ccc(-c2nc(S(=O)(=O)c3ccc(Cl)cc3)c(NCc3ccccc3)o2)cc1 | . | / | . | ? | .
COc1ccc(-c2nc3ccccc3[nH]2)cc1 | 7.3µM | . | . | ? | .
Nc1nc(-c2ccccn2)nc(N)c1Cc1ccc(Cl)cc1Cl | ? | 3.5µM | ? | ? | .
